Experimental findings from PubChem BioAssay (NCATS) are described below.

A short description of assay [1]: Cellular Toxicity (caspase-3) SHSY5Y (AID 657). Particulars: SH-SY5Y caspase-3 activation, DMSO zero, 10 µM staurosporine = 100%; series mostly up to 91.7 µM. The method, boiled down: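 qHTS, SH-SY5Y, 1500 cells/well, 5 h pre-incubation 37 °C; compound 16 h 37 °C; Caspase-Glo 3/7 1 h RT; luminescence. Norm.: DMSO = 0, 10 uM staurosporine = 100%. Hill fit → AC50.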

A short description of assay [2]: Cellular Toxicity (caspase-3) SK-N-SH (AID 661). Particulars: SK-N-SH caspase-3 activation, qHTS; series mostly up to 91.7 µM. The method, boiled down: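 Apoptosis readout in SK-N-SH neuroblastoma: Caspase-Glo 3/7 luminescence following 16 hr treatment in complete culture medium. Normalization used DMSO and 10 uM staurosporine controls.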
(Quantitative high-throughput screening tests each substance at several concentrations.)

Assay [3] in a line: Cellular Toxicity (caspase-3) Renal Proximal Tubule (AID 667).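 Further: cells exposed to compound for 16 hours at 37 °C before detection.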 Particulars: renal proximal tubule cells; series mostly up to 91.7 µM. The method, boiled down:
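AC50 derived by standard Hill fit of concentration-response data, normalized between DMSO basal and 10 uM staurosporine as 100% stimulation. Cells: primary rat kidney proximal tubule, 16 h treatment at 37 °C.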

Assay [4] is described as follows: Cell Viability - LYMP1-003 - Assay at 24 hr (AID 963).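 Further: plate controls were DMSO only for no effect and tetraoctylammonium bromide positive control for full effect.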 Particulars: LYMP1-003 lymphoblastoid cell viability; series mostly up to 92.2 µM. The method, boiled down:
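The lymphoblastoid line was treated with titrated compounds for 24 hours, and viable cell number estimated from luciferase-based ATP luminescence.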

Assay [5] is described as follows: Cell Viability - LYMP2-003 (AID 965).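 Further: cells exposed to compounds for 24 h before reading; 0% = DMSO only and full effect = 92 µM tetraoctylammonium bromide; nearly all actives have a fitted effect of over 50% in size.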 Particulars: LYMP2-003 lymphoblastoid cell viability; series mostly up to 92.2 µM. The method, boiled down: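 Seed 2500 lymphoblastoid cells/well; incubate 5 hr, 37 C; add compounds; incubate 24 hr, 37 C; add CellTiter-Glo, 30 min RT; read luminescence. AC50 from Hill fit.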
Assay [6] in a line: Cell Viability - LYMP2-005 (AID 967).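 Further: cells exposed to compound for 24 h at 37 °C; plate controls were DMSO only for no effect and 92 µM tetraoctylammonium bromide control for full effect.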 Particulars: LYMP2-005 lymphoblastoid cell viability; series mostly up to 92.2 µM. The method, boiled down: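 Acute cytotoxicity is scored as a concentration-dependent drop in intracellular ATP in human lymphoblastoid LYMP2-005 cells after 24 h compound treatment. ATP is quantified by luciferase luminescence, and AC50 is derived by Hill-equation modelling.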

Assay [7] in a line: Cell Viability - LYMP2-009 (AID 968).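 Further: cells exposed to compound for 24 h at 37 °C; 0% = DMSO alone and the full-kill end = tetraoctylammonium bromide at 92 µM; nearly all actives have a fitted effect of over 55% in size.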 Particulars: LYMP2-009 lymphoblastoid cell viability; series mostly up to 92.2 µM.
Assay [8] is described as follows: Cell Viability - LYMP2-013 (AID 970).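 Further: cells exposed to compound for 24 h at 37 °C; 0% = DMSO only and full inhibition = tetraoctylammonium bromide control; nearly all actives have a fitted effect of over 55% in size.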 Particulars: LYMP2-013 lymphoblastoid cells viability; series mostly up to 92.2 µM. The method, boiled down: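 In complete culture medium, human lymphoblastoid cells were dosed for 24 hr at 37 C, with tetraoctylammonium bromide (6.4pM to 92 uM) as positive control. Viability reflects luciferase-based ATP signal; AC50 derived from concentration-response curves.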

Assay [9] in a line: Cell Viability - LYMP2-017 (AID 972).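 Further: cells exposed to compound for 24 hours at 37 °C; on the % scale 0 is the no-effect control and ±100 the full control effect; nearly all actives have a fitted effect of over 55% in size.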 Particulars: LYMP2-017 lymphoblastoid cell viability; series mostly up to 92.2 µM. The method, boiled down: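 In this qHTS format, lymphoblastoid cells in complete medium receive test compound for a day at 37 C before ATP content is quantified by luciferase luminescence. Reported AC50 figures come from standard Hill-equation curve fitting.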

A short description of assay [10]: Cell Viability - LYMP2-023 (AID 975).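 Further: cellular ATP measured by luciferase luminescence as viability proxy; cells exposed to compound for 24 hours at 37 °C; plate controls were DMSO only for no effect and 92 µM tetraoctylammonium bromide control for full effect; nearly all actives have a fitted effect of over 55% in size.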 The settings on record: LYMP2-023 lymphoblastoid cell viability; series mostly up to 92.2 µM. The method, boiled down: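 In this qHTS, ATP-based luciferase luminescence (CellTiter-Glo) is quantified in human lymphoblastoid cells after 24 hr compound treatment at 37 C; tetraoctylammonium bromide serves as positive control. Concentration-response curves are Hill-fitted to give AC50.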

Assay [11] is described as follows: Cell Viability - LYMP2-016 (AID 984). Particulars: LYMP2-016 lymphoblastoid cell viability, qHTS; series mostly up to 92.2 µM. The method, boiled down:
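Cells were seeded at 2500 per well and rested 5 hr before a 24 hr compound exposure at 37 C. Viability was then gauged as cellular ATP by luciferase luminescence, with AC50 values fitted to the Hill equation.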

The target in assay [12] is Vitamin D3 receptor (Homo sapiens) (UniProt P11473). The assay is described as follows: qHTS assay for small molecule antagonists of vitamin D receptor signaling (AID 588541; calls by dose curve;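 further: receptor activated by calcitriol during compound treatment; on the % scale 0 is the no-effect control and ±100 the full control effect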). The settings on record: HEK293T VDR-UAS-bla, beta-lactamase ratio, antagonist mode; series mostly up to 76.7 µM. The method, boiled down:
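VDR-UAS-bla HEK293T cells in 2% charcoal-stripped FBS were stimulated with 1-alpha,25-dihydroxyvitamin D3 (3 nM final) plus compound for 16 h at 37 C. The beta-lactamase CCF4 readout was normalized to 50 nM agonist and DMSO, and Hill fits gave IC50.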

A short description of assay [13]: qHTS assay for small molecule activators of the p53 signaling pathway (AID 651743; active means well fitted activation curve with a large enough effect in the signal ratio, not every such curve was filed as active; the % refers to the signal ratio; further: % of control where 0% means no effect). The settings on record: HCT-116 p53RE-bla, beta-lactamase FRET ratio, 16 h; activation: stronger effect = higher value. The method, boiled down:
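Reporter: beta-lactamase driven by p53 response elements, stably integrated in HCT-116 cells. Cells seeded at 4,000/well, 5 h preincubation, compound (DMSO) 16 h at 37 C; B/G FRET substrate 2 h RT; fluorescence intensity read.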

Assay [14] in a line: qHTS assay for small molecule agonists of the antioxidant response element (ARE) signaling pathway measured by Nrf2-dependant transcriptional activity - cell viability counter screen (AID 720653; active means well fitted curve in the direction sought with a large enough effect in the repeat runs; an effect the other way counts as inactive or inconclusive; further: on the % scale 0 is the no-effect control and ±100 the full control effect). Particulars: ARE-bla HepG2 viability, CellTiter-Glo ATP luminescence, 16 h; stronger effect = lower value. The method, boiled down:
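ARE-bla HepG2 cells treated with compounds for 16 h at 37C; this counter screen measures viability as intracellular ATP by CellTiter-Glo luminescence after 30 min at room temperature.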

Assay [15] is described as follows: Cell Viability - Hek293 (AID 427;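 active means compounds whose dose-response curve shows a full or clear partial loss of cell viability, called from curve shape rather than a numeric limit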;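 further: potency means the concentration at half of the fitted maximal effect; cells exposed to compound for 40 hours at 37 °C before reading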). Particulars: qHTS. The method, boiled down:
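Luminescent ATP read-out (CellTiter-Glo, 20 min RT) after 40 hr compound exposure at 37 °C in complete medium. Signal normalized to DMSO (basal) and 100 uM tamoxifen (100% inhibition); concentration-response fitted with the standard Hill equation to give AC50.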

Assay [16] in a line: Cell Viability - N2a (AID 540).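 Further: cells exposed to compound for 40 h at 37 °C; plate controls were DMSO alone for no effect and tamoxifen control for full effect; nearly all actives have a fitted effect of over 45% in size.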 Particulars: N2a mouse neuroblastoma cell viability; activity change, negative = cytotoxicity: at 92.2 µM (top of the series). The method, boiled down: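 In this qHTS cytotoxicity screen, ATP-dependent luciferase luminescence reports viable N2a cells after a 40 hr compound exposure in complete culture medium. Potencies are AC50 values from standard Hill equation fits.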

A short description of assay [17]: Cell Viability - H-4-II-E (AID 543).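 Further: cells exposed to compound for 40 hours; on the % scale 0 is the no-effect control and ±100 the full control effect; nearly all actives have a fitted effect of over 35% in size.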 Particulars: H-4-II-E rat hepatoma viability; series mostly up to 92.2 µM. The method, boiled down:
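AC50 from Hill-modelled qHTS concentration-response curves. H-4-II-E rat hepatoma cells in complete medium, 40 hr exposure at 37 °C, viability by CellTiter-Glo ATP luminescence.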

Assay [18] can be described thus: Cellular Toxicity (caspase-3) Mesangial (AID 660).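 Further: combined caspase 3 and 7 activity read by Caspase-Glo luminescence; cells exposed to compound for 16 h before the caspase read.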 The settings on record: mesangial cells, normalized: DMSO 0%, 100 µM tamoxifen 100%; series mostly up to 91.7 µM. The method, boiled down:
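AC50 values come from Hill-equation fits of caspase 3/7 activation, measured as Caspase-Glo luminescence in human glomerular mesangial cells exposed to compound for 16 h at 37 °C; 100% set by 100 uM tamoxifen.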

A short description of assay [19]: qHTS assay for small molecule agonists of retinoid X receptor alpha signaling (AID 588544). Particulars: HEK293T RXRa-UAS-bla, beta-lactamase reporter, 18 h; 530 nm emission.
Assay [20] is described as follows: qHTS assay for cell viability of HEK293 cells (AID 743288). Further: on the % scale 0 is the no-effect control and ±100 the full control effect; nearly all actives have a fitted effect of over 50% in size. The settings on record: ATP luminescence (CellTiter-Glo), 18 h, stronger effect = lower value. The method, boiled down: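 Viable-cell counts were inferred from luciferase-based ATP content in HEK293 cells seeded at 2,000/well, pre-incubated ≥5 h, then dosed with DMSO-solubilised compounds for 18 h at 37 C.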

Values joined by “and” are separate entries in the source; they are usually repeats but may differ in a detail not shown here. Identical values can stand only once. Records with an inconclusive call do not appear. Active and inactive are the calls of the source. Unless noted, the call rests on the fitted dose curve; in most records, active means well fitted curve in the direction sought with a large enough effect; inconclusive means small, poorly fitted or top-dose-only effect, or another doubt; inactive means no such curve, though single readings can be large; an effect the other way counts as inactive or inconclusive.

Chain of Vitamin D3 receptor (Homo sapiens) (P11473 whole entry, looked up): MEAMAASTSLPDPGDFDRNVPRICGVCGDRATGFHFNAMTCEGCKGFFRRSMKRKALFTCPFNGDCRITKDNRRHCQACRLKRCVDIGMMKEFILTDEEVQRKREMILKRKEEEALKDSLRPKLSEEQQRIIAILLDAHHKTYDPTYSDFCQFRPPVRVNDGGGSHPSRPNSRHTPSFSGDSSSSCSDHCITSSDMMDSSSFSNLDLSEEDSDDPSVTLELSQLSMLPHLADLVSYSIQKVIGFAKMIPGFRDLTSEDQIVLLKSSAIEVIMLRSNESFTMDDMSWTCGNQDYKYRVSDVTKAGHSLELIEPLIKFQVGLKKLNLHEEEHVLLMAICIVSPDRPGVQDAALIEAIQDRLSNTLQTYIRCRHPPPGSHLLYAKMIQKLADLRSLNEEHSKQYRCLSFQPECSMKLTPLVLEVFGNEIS

In the case of `COP(=S)(OC)SCn1nnc2ccccc2c1=O`, the outcome in assay [1], in assay [3], in assay [4] and in assay [12] was inactive. Also, the Potency entry in assay [2], in [5], in [6], in [7], in [8] and in assay [9] was “inactive” in each case. Moreover, the Potency entry in [10] and in [11] was “inactive” each time. For the same compound, the activation in assay [13] is 1.84% (inactive) and 3.37% (inactive). For the same compound, the max response in assay [14] is -8.53% (inactive) and -8.77% (inactive).
Consider `CCOC(=O)CC(SP(=O)(OC)OC)C(=O)OCC` (stereo not drawn), for which, in [15], the Potency was > 92 µM (inactive). Besides, the Potency entry in [16], in assay [17], in assay [2], in [5], in assay [6] and in assay [7] was “inactive” in each case. Moreover, the Potency entry in assay [8], in [9], in assay [10] and in [11] was “inactive” each time. The result in assay [1], in assay [18], in assay [3] and in assay [4] was inactive. The max response in [19] was 9.41% and -5.43%; in assay [14], 0.403% (inactive) and 18.9% (inactive); in assay [20], -12.5% (inactive) and -3.42% (inactive). For the same compound, the activation in assay [13] is -0.7% (inactive) and -2.82% (inactive).
With `CC(C)[N+](=O)[O-]`, the Potency in assay [15] is > 92 µM (inactive). The Potency result in [16], in assay [17], in assay [2], in [5], in assay [6] and in [7] was “inactive” each time. The Potency entry in assay [8], in [9], in assay [10] and in [11] was “inactive” throughout. For the same compound, the outcome in assay [1], in assay [18], in assay [4] and in assay [12] was inactive. In addition, the max response in assay [19] is 5.89%; in assay [14], 1.53% (inactive); in [20], -8.31% (inactive). In addition, the activation in assay [13] was -2.67% (inactive).
As to `Oc1c(Cl)c(Cl)cc(Cl)c1Cl`, the result in [1], in assay [18], in assay [3] and in assay [4] was inactive. The Potency result in assay [5], in assay [6], in assay [8], in assay [9], in assay [10] and in assay [11] was “inactive” throughout. The max response in assay [19] was 19.2%; in [14] it was -2.21% (inactive); in assay [20], 1.93% (inactive).
In the case of `O=[N+]([O-])c1cc(Cl)c(Cl)c(Cl)c1`, in [15], the Potency is > 92 µM (inactive). Further, the Potency result in [16], in assay [17], in assay [5], in [6], in assay [8] and in assay [9] was “inactive” each time. Moreover, the Potency result in assay [10] and in assay [11] was “inactive” in each case. Also, the compound was called inactive in [1], in [3], in assay [4] and in [12]. Besides, the max response in assay [19] is 9.3%; in assay [14], -3.56% (inactive); in assay [20], -14.7% (inactive). In addition, in assay [13], the activation was -1.35% (inactive).
With `Nc1ncc([N+](=O)[O-])s1`, the Potency in assay [15] is > 92 µM (inactive). In addition, the Potency entry in [16], in assay [17], in assay [2], in [5], in [6] and in [7] was “inactive” throughout. The Potency entry in assay [8], in [9] and in [10] was “inactive” in each case. For the same compound, the compound was classed as inactive in assay [1], in [18], in assay [3], in assay [4] and in assay [12]. Besides, the max response in assay [19] was 0.224%; in assay [14] it was 0.285% (inactive); in assay [20] it was -7.17% (inactive). For the same compound, the activation in assay [13] was -4.14% (inactive).
As for `Cc1cc(N=Nc2ccccc2C)ccc1N`, the Potency in assay [15] was > 92 µM (inactive). Further, the Potency entry in assay [16], in [2], in [5], in [6], in assay [7] and in assay [9] was “inactive” each time. The Potency result in assay [11] was “inactive”. Further, the outcome in assay [1], in assay [4] and in assay [12] was inactive. In addition, the activation in assay [13] was -4.82% (inactive) and -5.43% (inactive). For the same compound, the max response in assay [14] is -2.89% (inactive) and 2.65% (inactive); in assay [20], -13.3% (inactive) and -11.6% (inactive).
As to `CCCCC(CC)COC(=O)c1ccc(C(=O)OCC(CC)CCCC)c(C(=O)OCC(CC)CCCC)c1` (stereo not drawn), the Potency in assay [15] was > 92 µM (inactive). Also, the Potency result in assay [16], in [17], in [2], in [5], in [6] and in assay [7] was “inactive” throughout. Moreover, the Potency result in assay [8], in assay [9], in assay [10] and in assay [11] was “inactive” each time. The compound was classed as inactive in assay [1], in assay [18], in assay [4] and in assay [12]. Besides, the values for the max response in assay [19] and in assay [14] were -8.52% and -7.7% (inactive), respectively. Further, the activation in assay [13] was -1.5% (inactive).
